Drawing on the supplement of paper PMC10849652, this text covers log2 fold change for 35 targets.

About 8,800 targets were measured; listed, in parts, are those with a hit and a random draw of the rest. About 0.5% of all pairs of compound and target were hits.

UniProt O15243, sequence (O15243 whole entry, looked up): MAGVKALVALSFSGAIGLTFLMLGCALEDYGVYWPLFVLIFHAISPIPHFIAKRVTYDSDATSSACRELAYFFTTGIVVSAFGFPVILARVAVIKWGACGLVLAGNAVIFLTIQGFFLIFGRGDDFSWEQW
UniProt Q8N5J2, sequence (Q8N5J2 whole entry, looked up): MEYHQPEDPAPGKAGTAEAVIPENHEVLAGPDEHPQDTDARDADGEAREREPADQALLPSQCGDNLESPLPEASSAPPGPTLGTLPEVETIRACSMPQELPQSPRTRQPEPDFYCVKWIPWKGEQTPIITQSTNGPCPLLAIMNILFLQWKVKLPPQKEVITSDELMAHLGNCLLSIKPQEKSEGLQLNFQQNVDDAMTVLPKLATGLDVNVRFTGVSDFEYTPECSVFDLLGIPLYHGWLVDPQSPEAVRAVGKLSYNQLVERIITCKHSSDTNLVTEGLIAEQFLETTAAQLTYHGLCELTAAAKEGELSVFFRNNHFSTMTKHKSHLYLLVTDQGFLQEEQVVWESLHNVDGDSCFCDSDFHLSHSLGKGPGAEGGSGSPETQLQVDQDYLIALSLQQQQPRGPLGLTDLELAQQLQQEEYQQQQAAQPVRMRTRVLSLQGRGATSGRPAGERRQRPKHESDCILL
UniProt P08473, sequence (P08473 whole entry, looked up): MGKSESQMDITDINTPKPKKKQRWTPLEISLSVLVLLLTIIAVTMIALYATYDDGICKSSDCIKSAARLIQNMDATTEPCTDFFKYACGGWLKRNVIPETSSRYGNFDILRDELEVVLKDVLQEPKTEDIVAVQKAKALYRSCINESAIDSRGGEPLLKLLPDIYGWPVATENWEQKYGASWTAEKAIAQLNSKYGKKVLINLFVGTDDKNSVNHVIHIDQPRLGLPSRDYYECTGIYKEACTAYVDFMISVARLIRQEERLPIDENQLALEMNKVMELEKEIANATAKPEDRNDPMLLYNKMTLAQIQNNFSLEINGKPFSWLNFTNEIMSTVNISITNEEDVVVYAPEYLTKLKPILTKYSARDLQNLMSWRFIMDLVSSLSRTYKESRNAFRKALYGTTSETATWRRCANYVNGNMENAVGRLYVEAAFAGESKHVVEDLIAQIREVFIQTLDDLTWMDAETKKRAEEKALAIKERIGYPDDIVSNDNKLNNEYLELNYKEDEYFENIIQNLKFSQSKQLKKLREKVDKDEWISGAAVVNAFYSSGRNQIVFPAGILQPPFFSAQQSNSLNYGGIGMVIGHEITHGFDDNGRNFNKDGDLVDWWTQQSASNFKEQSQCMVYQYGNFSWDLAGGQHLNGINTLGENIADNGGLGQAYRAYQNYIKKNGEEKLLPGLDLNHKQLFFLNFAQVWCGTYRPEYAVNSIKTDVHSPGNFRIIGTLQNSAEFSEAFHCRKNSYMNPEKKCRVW
UniProt P53667, sequence (P53667 whole entry, looked up): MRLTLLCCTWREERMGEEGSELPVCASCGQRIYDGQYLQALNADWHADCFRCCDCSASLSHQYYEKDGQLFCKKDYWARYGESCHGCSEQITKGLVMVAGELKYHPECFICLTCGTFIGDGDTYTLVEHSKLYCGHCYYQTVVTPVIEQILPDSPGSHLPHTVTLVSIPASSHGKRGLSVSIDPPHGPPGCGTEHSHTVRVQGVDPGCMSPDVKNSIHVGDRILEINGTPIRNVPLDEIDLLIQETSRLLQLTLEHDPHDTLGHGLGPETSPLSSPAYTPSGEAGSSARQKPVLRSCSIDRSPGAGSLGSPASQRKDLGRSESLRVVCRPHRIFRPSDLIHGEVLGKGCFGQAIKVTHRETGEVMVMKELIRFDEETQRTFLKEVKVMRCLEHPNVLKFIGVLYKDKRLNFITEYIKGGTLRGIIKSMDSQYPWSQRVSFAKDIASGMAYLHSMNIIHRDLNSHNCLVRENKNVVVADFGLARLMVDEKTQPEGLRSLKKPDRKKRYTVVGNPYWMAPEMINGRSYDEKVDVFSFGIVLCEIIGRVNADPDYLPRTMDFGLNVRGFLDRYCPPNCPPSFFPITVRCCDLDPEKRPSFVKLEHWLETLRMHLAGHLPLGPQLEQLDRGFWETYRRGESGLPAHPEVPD
UniProt O60337, sequence (O60337 whole entry, looked up): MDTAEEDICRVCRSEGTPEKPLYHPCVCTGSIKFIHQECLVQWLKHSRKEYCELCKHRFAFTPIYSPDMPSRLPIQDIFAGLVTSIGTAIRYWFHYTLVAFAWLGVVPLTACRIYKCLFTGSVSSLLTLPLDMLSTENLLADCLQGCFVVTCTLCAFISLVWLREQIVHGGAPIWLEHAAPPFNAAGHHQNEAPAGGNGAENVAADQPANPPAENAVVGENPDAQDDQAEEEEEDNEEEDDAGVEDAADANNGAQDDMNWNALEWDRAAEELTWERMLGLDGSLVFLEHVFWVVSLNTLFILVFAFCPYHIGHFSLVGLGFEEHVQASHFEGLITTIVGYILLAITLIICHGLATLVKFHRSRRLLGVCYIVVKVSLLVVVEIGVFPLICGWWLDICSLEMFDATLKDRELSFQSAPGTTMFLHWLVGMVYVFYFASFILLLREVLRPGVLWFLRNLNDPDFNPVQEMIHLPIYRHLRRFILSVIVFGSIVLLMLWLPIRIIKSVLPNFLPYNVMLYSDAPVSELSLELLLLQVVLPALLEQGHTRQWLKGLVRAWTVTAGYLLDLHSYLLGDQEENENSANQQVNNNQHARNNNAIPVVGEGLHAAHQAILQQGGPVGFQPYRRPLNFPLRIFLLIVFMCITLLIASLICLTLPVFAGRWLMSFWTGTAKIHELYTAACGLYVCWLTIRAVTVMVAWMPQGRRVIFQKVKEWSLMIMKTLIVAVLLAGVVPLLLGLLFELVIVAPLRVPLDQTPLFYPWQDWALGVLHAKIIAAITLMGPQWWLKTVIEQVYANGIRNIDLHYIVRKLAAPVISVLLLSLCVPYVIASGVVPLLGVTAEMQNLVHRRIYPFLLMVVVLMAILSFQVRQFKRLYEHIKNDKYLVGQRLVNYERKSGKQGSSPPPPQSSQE
UniProt Q6ZRQ5, sequence (Q6ZRQ5 whole entry, looked up): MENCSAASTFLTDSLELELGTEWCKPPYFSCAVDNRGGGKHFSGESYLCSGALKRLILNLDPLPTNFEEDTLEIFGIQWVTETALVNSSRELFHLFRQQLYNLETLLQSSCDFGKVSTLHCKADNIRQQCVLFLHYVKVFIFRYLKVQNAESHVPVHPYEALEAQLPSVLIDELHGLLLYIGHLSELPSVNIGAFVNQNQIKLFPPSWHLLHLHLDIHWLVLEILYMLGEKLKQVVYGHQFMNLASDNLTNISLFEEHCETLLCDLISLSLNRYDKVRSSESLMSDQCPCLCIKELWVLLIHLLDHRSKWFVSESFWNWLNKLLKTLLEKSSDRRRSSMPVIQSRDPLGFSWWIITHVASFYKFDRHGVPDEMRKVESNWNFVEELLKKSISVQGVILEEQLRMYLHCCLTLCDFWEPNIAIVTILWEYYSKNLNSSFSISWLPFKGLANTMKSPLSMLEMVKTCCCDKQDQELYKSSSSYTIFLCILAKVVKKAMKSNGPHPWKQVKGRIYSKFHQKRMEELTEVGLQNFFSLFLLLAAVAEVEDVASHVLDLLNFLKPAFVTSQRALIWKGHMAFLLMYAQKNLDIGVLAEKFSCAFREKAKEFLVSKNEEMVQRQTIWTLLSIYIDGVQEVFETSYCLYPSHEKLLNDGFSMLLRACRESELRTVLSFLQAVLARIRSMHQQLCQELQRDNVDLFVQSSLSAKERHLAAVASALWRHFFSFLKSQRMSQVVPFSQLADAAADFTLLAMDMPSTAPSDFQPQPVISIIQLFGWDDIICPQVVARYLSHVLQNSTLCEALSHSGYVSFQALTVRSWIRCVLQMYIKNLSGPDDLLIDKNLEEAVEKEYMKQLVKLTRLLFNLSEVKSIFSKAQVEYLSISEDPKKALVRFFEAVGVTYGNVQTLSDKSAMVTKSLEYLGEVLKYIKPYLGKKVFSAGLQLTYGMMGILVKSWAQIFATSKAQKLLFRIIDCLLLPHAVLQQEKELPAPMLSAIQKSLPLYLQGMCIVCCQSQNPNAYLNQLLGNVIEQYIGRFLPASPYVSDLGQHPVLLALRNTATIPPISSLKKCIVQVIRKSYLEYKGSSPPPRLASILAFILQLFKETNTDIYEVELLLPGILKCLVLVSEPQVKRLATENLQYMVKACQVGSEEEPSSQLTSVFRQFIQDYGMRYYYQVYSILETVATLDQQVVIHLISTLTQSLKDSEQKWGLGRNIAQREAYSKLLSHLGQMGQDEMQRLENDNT
UniProt Q9NWR8, sequence (Q9NWR8 whole entry, looked up): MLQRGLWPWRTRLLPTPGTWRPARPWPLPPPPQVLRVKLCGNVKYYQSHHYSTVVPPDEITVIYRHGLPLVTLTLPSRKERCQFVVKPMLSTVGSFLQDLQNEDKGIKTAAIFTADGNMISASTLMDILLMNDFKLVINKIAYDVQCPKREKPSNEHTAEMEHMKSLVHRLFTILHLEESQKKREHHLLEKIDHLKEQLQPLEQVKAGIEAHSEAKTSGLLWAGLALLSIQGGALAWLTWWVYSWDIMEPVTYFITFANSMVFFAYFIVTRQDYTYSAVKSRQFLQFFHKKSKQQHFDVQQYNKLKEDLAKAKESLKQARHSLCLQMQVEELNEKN
UniProt Q8WXB1, sequence (Q8WXB1 whole entry, looked up): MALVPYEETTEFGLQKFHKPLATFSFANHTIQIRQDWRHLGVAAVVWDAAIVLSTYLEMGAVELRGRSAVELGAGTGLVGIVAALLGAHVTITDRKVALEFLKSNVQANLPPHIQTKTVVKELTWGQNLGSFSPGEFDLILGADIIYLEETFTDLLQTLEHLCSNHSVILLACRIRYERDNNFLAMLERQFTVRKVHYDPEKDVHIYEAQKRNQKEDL
UniProt Q9H204, sequence (Q9H204 whole entry, looked up): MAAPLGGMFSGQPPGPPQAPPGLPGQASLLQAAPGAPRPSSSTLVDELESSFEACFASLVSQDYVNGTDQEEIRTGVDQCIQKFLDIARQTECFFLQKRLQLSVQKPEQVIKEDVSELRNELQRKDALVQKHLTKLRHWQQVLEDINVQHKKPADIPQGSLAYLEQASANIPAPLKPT

Compound in one test: CS(=O)(=O)CCNCc1ccc(-c2ccc3ncnc(Nc4ccc(OCc5cccc(F)c5)c(Cl)c4)c3c2)o1 [lapatinib]
The test is described as follows: log2 fold change, soluble protein after heating vs DMSO (PISA); higher = thermal stabilisation; K562 lysate, 10 uM; active = over 0.2 and 3.5 SD of the protein, either way, in both replicates (recomputed). The method, boiled down:
(§1)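 A 30 min treatment with 10 μM compound was applied to crude K562 extract at 1 mg/mL protein in PBS pH 7.4 with 1 mM MgCl2. Heating for 3 min spanned 48°C-58°C, after which aliquots were pooled, adjusted to 0.5% NP-40 at 4°C and spun at 21,000xg for 90 min. TMTpro 16plex LC-MS/MS of the supernatant, with channel sums equalised, gave values recorded as log-two fold change in thermal stability against solvent controls, from duplicates.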
For MAP4K4 isoform 3 (UniProt O95819), the log2 fold change is -0.061 (inactive).

Consider MARCHF6 (UniProt O60337), for which the log2 fold change was -0.039 (inactive).

As to METTL21A (UniProt Q8WXB1), the log2 fold change was 0.004 (inactive).

In the case of KIF18B (UniProt Q86Y91), the log2 fold change was -0.024 (inactive).

With KLHL12 isoform 2 (UniProt Q53G59), the log2 fold change was 0.023 (inactive).

With KRAS isoform 2 (UniProt P01116), the log2 fold change was -0.023 (inactive).

Regarding MAPK7 (UniProt Q13164), the log2 fold change was -0.145 (inactive).

Regarding MME (UniProt P08473), the log2 fold change was 0.025 (inactive).

Take LIMK1 (UniProt P53667): the log2 fold change was 0.049 (inactive).

Consider MCUB (UniProt Q9NWR8), for which the log2 fold change was 0.044 (inactive).

Take LEPROT (UniProt O15243): the log2 fold change is -0.058 (inactive).

On to MMS22L (UniProt Q6ZRQ5), for which the log2 fold change was -0.101 (inactive).

With LY6E (UniProt Q16553), the log2 fold change was -0.026 (inactive).

In the case of MED28 (UniProt Q9H204), the log2 fold change was 0.132 (inactive).

With MCMBP isoform 2 (UniProt Q9BTE3), the log2 fold change is 0.154 (inactive).

With LGALS3BP (UniProt Q08380), the log2 fold change was -0.239 (inactive).

Regarding LRP1 (UniProt Q07954), the log2 fold change was -0.047 (inactive).

Take LRRIQ1 (UniProt Q96JM4): the log2 fold change was 0.04 (inactive).

For the target MINDY1 isoform 3 (UniProt Q8N5J2), the log2 fold change was -0.002 (inactive).

Take KRIT1 (UniProt O00522): the log2 fold change is -0.115 (inactive).

KIF21A (UniProt H0YI78): the log2 fold change is -0.11 (inactive).

Regarding MAP4 isoform 5 (UniProt P27816), the log2 fold change was -0.089 (inactive).

Turning to LRRC7 (UniProt Q96NW7), the log2 fold change was -0.048 (inactive).

Turning to MRPL22 (UniProt Q9NWU5), the log2 fold change was -0.023 (inactive).

For MAP4K4 isoform 6 (UniProt O95819), the log2 fold change is -0.002 (inactive).

Compound in the next test: CS(=O)(=O)N1CCN(Cc2cc3nc(-c4cccc5[nH]ncc45)nc(N4CCOCC4)c3s2)CC1 [pictilisib]
Described as above. The method, boiled down:
as §1
With MAP4K4 isoform 3 (UniProt O95819), the log2 fold change is -0.049 (inactive).

Take MARCHF6 (UniProt O60337): the log2 fold change is 0.09 (inactive).

Regarding KLC1 isoform 10 (UniProt Q07866), the log2 fold change is -0.167 (inactive).

Regarding METTL21A (UniProt Q8WXB1), the log2 fold change is 0.06 (inactive).

Take KLHL12 isoform 2 (UniProt Q53G59): the log2 fold change is 0.048 (inactive).

On to MME (UniProt P08473), for which the log2 fold change is -0.024 (inactive).

As for LIMK1 (UniProt P53667), the log2 fold change is -0.087 (inactive).

With MEGF8 (UniProt Q7Z7M0), the log2 fold change is -0.015 (inactive).

Regarding MAPK12 (UniProt P53778), the log2 fold change is 0.059 (inactive).

MCUB (UniProt Q9NWR8): the log2 fold change is 0.088 (inactive).

With KIFC3 isoform 6 (UniProt Q9BVG8), the log2 fold change is -0.127 (inactive).

Regarding LEPROT (UniProt O15243), the log2 fold change is 0 (inactive).

As to MMS22L (UniProt Q6ZRQ5), the log2 fold change was -0.034 (inactive).

Turning to LY6E (UniProt Q16553), the log2 fold change is 0.071 (inactive).

On to MCMBP isoform 2 (UniProt Q9BTE3), for which the log2 fold change is -0.179 (inactive).

Take MINDY1 isoform 3 (UniProt Q8N5J2): the log2 fold change is 0 (inactive).

As for KRIT1 (UniProt O00522), the log2 fold change is -0.058 (inactive).

For the target KIF21A (UniProt H0YI78), the log2 fold change was 0.052 (inactive).

Turning to MAP4 isoform 5 (UniProt P27816), the log2 fold change is -0.008 (inactive).

As to LRRC7 (UniProt Q96NW7), the log2 fold change was 0.041 (inactive).

MAP4K4 isoform 6 (UniProt O95819): the log2 fold change was -0.092 (inactive).

Compound in a further test: C[C@@H](Oc1cc(-c2cnn(C3CCNCC3)c2)cnc1N)c1c(Cl)ccc(F)c1Cl [crizotinib]
The test is described as above. The method, boiled down: as §1
Turning to MARCHF6 (UniProt O60337), the log2 fold change was -0.118 (inactive).

As to MAP3K4 isoform 2 (UniProt Q9Y6R4), the log2 fold change was 0.044 (inactive).

As for LSM11 (UniProt P83369), the log2 fold change is 0.025 (inactive).

With METTL21A (UniProt Q8WXB1), the log2 fold change is -0.043 (inactive).

Consider KIF18B (UniProt Q86Y91), for which the log2 fold change is -0.008 (inactive).

As for KLHL12 isoform 2 (UniProt Q53G59), the log2 fold change is 0.016 (inactive).

With KRAS isoform 2 (UniProt P01116), the log2 fold change was -0.016 (inactive).

As to MAPK7 (UniProt Q13164), the log2 fold change is 0.246 (inactive).

As for MME (UniProt P08473), the log2 fold change is 0.037 (inactive).

In the case of LIMK1 (UniProt P53667), the log2 fold change was 0.276 (inactive).

With MEGF8 (UniProt Q7Z7M0), the log2 fold change was 0.113 (inactive).

MCUB (UniProt Q9NWR8): the log2 fold change is -0.17 (inactive).

Turning to KIFC3 isoform 6 (UniProt Q9BVG8), the log2 fold change is -0.21 (inactive).

In the case of LEPROT (UniProt O15243), the log2 fold change was -0.069 (inactive).

MMS22L (UniProt Q6ZRQ5): the log2 fold change is 0.113 (inactive).

MRC2 (UniProt Q9UBG0): the log2 fold change is -0.3 (inactive).

MED28 (UniProt Q9H204): the log2 fold change is 0.021 (inactive).

Take MCMBP isoform 2 (UniProt Q9BTE3): the log2 fold change is 0.14 (inactive).

With LGALS3BP (UniProt Q08380), the log2 fold change is 0.204 (inactive).

LRP1 (UniProt Q07954): the log2 fold change is -0.488 (inactive).

Turning to KMT2B (UniProt Q9UMN6), the log2 fold change was 0.073 (inactive).

In the case of LRRC9 (UniProt Q6ZRR7), the log2 fold change was -0.065 (inactive).

Take LRRIQ1 (UniProt Q96JM4): the log2 fold change was -0.278 (inactive).

Regarding MINDY1 isoform 3 (UniProt Q8N5J2), the log2 fold change is -0.045 (inactive).

For the target KRIT1 (UniProt O00522), the log2 fold change is -0.07 (inactive).

On to MAPKAP1 (UniProt Q9BPZ7), for which the log2 fold change is 0.02 (inactive).

Consider MAP4 isoform 5 (UniProt P27816), for which the log2 fold change is -0.034 (inactive).

As to LRRC7 (UniProt Q96NW7), the log2 fold change is 0.065 (inactive).

In the case of MRPL22 (UniProt Q9NWU5), the log2 fold change is -0.047 (inactive).
